Experimental data from PubChem BioAssay (NCATS).
Records with an inconclusive call do not appear. Some compounds were tested as several samples or in several runs, with calls that do not always agree. Active and inactive are the calls of the source. The call rests on the fitted dose curve; in most records, active means well fitted curve in the direction sought with a large enough effect; inconclusive means small, poorly fitted or top-dose-only effect, or another doubt; inactive means no such curve, though single readings can be large; an effect the other way counts as inactive or inconclusive.

System: not listed separately
Test: Cell Viability - LYMP2-026 (AID 989); further: nearly all actives have a fitted effect of over 50% in size; further: potency means the concentration at half of the fitted maximal effect; on activity change, negative = cytotoxic: on the % scale 0 is the no-effect control and ±100 the full control effect
Settings: LYMP2-026 lymphoblastoid cell viability, qHTS; series mostly up to 92.2 µM; activity change, negative = cytotoxic: at the top concentration
How it was run: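 Human lymphoblastoid LYMP2-026 cells, 2500/well, exposed to compound 24 h at 37 C in complete medium. Viability as intracellular ATP by CellTiter-Glo luminescence; AC50 from Hill fits of qHTS concentration-response.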

Row | SMILES | Potency | activity change, negative = cytotoxic
1 | CCCCCCCCCCCC[N+](C)(C)CCOc1ccccc1 | 39.8 µM (active) | 
2 | CC[n+]1c(-c2ccccc2)c2cc(N)ccc2c2ccc(N)cc21 | 15.8 µM (active) | 
3 | CNC(=O)Oc1cccc2ccccc12 |  | 2.06% (inactive)
4 | C[C@@H]1C[C@@H]([C@H](O)CC2CC(=O)NC(=O)C2)C(=O)[C@@H](C)C1 | 1 µM (active) | 
5 | COP(=O)(OC)OC=C(Cl)Cl |  | -1.57% (inactive)
6 | O=C(CCl)c1ccc(Cl)cc1Cl | 6.31 µM (active) | 
7 | Oc1c(Br)cc(Br)cc1Br |  | -2.18% (inactive)

Target: Alpha-galactosidase A (Homo sapiens) (UniProt P06280)
Test: Counterscreen for Glucocerebrosidase Inhibitors: qHTS Assay for Human alpha-Galactosidase at pH 4.5 (AID 992); further: 0% is about no effect
Settings: purified enzyme, fluorogenic substrate; series mostly up to 76.9 µM; activity change, negative = inhibition: at the top concentration
How it was run: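 Enzyme at 2 nM final was combined with compound (0.7 nM to 77 uM) and 80 uM 4-methylumbelliferyl alpha-D-galactopyranoside in 50 mM citric acid, 0.005% Tween-20, pH 4.5. After 20 min at room temperature, fluorescence was read (Ex 365/Em 440 nm); AC50 came from Hill fits.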

Sequence of Alpha-galactosidase A (Homo sapiens) (P06280 whole entry, looked up): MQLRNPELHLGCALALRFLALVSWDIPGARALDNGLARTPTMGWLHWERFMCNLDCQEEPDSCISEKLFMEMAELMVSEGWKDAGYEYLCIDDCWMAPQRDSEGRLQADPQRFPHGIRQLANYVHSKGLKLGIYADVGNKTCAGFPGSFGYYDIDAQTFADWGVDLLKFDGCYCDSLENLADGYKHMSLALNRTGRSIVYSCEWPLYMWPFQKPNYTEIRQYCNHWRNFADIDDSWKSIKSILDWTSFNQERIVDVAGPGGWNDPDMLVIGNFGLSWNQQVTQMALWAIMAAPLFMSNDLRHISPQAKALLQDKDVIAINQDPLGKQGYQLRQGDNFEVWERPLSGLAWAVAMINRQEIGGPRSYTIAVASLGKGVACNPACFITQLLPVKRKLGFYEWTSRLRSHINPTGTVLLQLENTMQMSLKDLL

Row | SMILES | activity change, negative = inhibition
8 | COC(=O)C1=CCCN(C)C1 | 0.0003% (inactive)
9 | c1ccc2nc(N3CCNCC3)ccc2c1 | 2.66% (inactive)
10 | NC(=O)CN1CCCC1=O | 1.1% (inactive)
11 | CN1[C@@H]2CC[C@H]1CC(OC(=O)c1cc(Cl)cc(Cl)c1)C2 (stereo partly drawn) | -3.23% (inactive)
12 | O=C(O)c1nn(Cc2ccc(Cl)cc2Cl)c2ccccc12 | 0.713% (inactive)
13 | CCCCCCCCC(=O)NCc1ccc(O)c(OC)c1 | -1.95% (inactive)
14 | C[C@H](N)[C@H](O)c1ccc(O)c(O)c1 | -0.794% (inactive)
15 | COc1ccc(C(=O)N2CCCC2=O)cc1 | -2.45% (inactive)

System: not listed separately
Test: Cell Viability - LYMP1-002 - Assay at 24 hr (AID 993); further: potency means the concentration at half of the fitted maximal effect; on activity change, negative = cytotoxicity: on the % scale 0 is the no-effect control and ±100 the full control effect
Settings: LYMP1-002 lymphoblastoid cells viability; series mostly up to 92.2 µM; activity change, negative = cytotoxicity: at the top concentration
How it was run: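 Human lymphoblastoid LYMP1-002 cells (2500/well) treated 24 h at 37 °C; viability as intracellular ATP by CellTiter-Glo luminescence. Tetraoctylammonium bromide as positive control; AC50 from Hill-equation fits of qHTS concentration-response.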

Row | SMILES | Potency | activity change, negative = cytotoxicity
16 | CCCCCCCCCCCC[N+](C)(C)CCOc1ccccc1 | 7.94 µM (active) | 
17 | CC[n+]1c(-c2ccccc2)c2cc(N)ccc2c2ccc(N)cc21 | 31.6 µM (active) | 
18 | COC(=O)C1=C(C)NC(C)=C(C(=O)OC)C1c1ccccc1[N+](=O)[O-] | 50.1 µM (active) | 
19 | CNC(=O)Oc1cccc2ccccc12 |  | -4.89% (inactive)
20 | CN(C)C(=S)SSC(=S)N(C)C | 0.316 µM (active) | 
21 | C[C@@H]1C[C@@H]([C@H](O)CC2CC(=O)NC(=O)C2)C(=O)[C@@H](C)C1 |  | -1.08% (inactive)
22 | COP(=O)(OC)OC=C(Cl)Cl |  | 4.12% (inactive)
23 | O=C(CCl)c1ccc(Cl)cc1Cl | 15.8 µM (active) | 
24 | Oc1c(Br)cc(Br)cc1Br |  | -0.684% (inactive)

System: not listed separately
Test: Cell Viability - LYMP1-002 - Assay at 40 hr (AID 994); further: nearly all actives have a fitted effect of over 60% in size; further: potency means the concentration at half of the fitted maximal effect;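 on viability change, negative = cytotoxic: 0% = DMSO only and full inhibition = 92 µM tetraoctylammonium bromide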
Settings: LYMP1-002 lymphoblastoid cell viability; series mostly up to 92.2 µM; viability change, negative = cytotoxic: at the top concentration
How it was run: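 LYMP1-002 human lymphoblastoid cells (2500/well, complete medium) were treated with compounds for 40 hr at 37 C. Intracellular ATP was measured by CellTiter-Glo luminescence, and AC50 values came from Hill-equation fits of concentration-response data; tetraoctylammonium bromide was the positive control.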

Row | SMILES | Potency | viability change, negative = cytotoxic
25 | CCCCCCCCCCCC[N+](C)(C)CCOc1ccccc1 | 31.6 µM (active) | 
26 | CC[n+]1c(-c2ccccc2)c2cc(N)ccc2c2ccc(N)cc21 | 31.6 µM (active) | 
27 | COC(=O)C1=C(C)NC(C)=C(C(=O)OC)C1c1ccccc1[N+](=O)[O-] | 39.8 µM (active) | 
28 | Oc1ccc(Cl)cc1Sc1cc(Cl)ccc1O | 50.1 µM (active) | 
29 | CNC(=O)Oc1cccc2ccccc12 |  | -15.1% (inactive)
30 | CN(C)C(=S)SSC(=S)N(C)C | 3.98 µM (active) | 
31 | C[C@@H]1C[C@@H]([C@H](O)CC2CC(=O)NC(=O)C2)C(=O)[C@@H](C)C1 | 1.26 µM (active) and inactive | 
32 | COP(=O)(OC)OC=C(Cl)Cl | 12.6 µM (active) and inactive | 
33 | O=C(CCl)c1ccc(Cl)cc1Cl | 25.1 µM (active) | 
34 | Oc1c(Br)cc(Br)cc1Br |  | 0.449% (inactive)

Target: alpha-glucosidase (Oryza sativa, rice) (UniProt Q653V4)
Test: Counterscreen for Glucocerebrosidase Inhibitors: qHTS Assay for Rice alpha-Glucosidase at pH 5.0 (AID 997);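 further: 0% = full activity with enzyme and -100% = basal without enzyme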
Settings: rice alpha-glucosidase enzyme activity; series mostly up to 76.9 µM; activity change, negative = inhibition: at the top concentration
How it was run: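 Rice alpha-glucosidase (4 nM final) with 400 uM 4-methylumbelliferyl-alpha-D-glucopyranoside in citrate buffer pH 5.0, 20 min at room temperature, stopped at pH 10; fluorescence 365/440 nm, compounds 0.7 nM–77 uM, AC50 from Hill fits.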

Row | SMILES | activity change, negative = inhibition
35 | COC(=O)C1=CCCN(C)C1 | 1.69% (inactive)
36 | c1ccc2nc(N3CCNCC3)ccc2c1 | -0.881% (inactive)
37 | NC(=O)CN1CCCC1=O | -3.77% (inactive)
38 | CN1[C@@H]2CC[C@H]1CC(OC(=O)c1cc(Cl)cc(Cl)c1)C2 (stereo partly drawn) | -3.02% (inactive)
39 | O=C(O)c1nn(Cc2ccc(Cl)cc2Cl)c2ccccc12 | 0.877% (inactive)
40 | CCCCCCCCC(=O)NCc1ccc(O)c(OC)c1 | -4.11% (inactive)
41 | C[C@H](N)[C@H](O)c1ccc(O)c(O)c1 | 4.87% (inactive)
42 | COc1ccc(C(=O)N2CCCC2=O)cc1 | -1.83% (inactive)

Target: Alpha-galactosidase (Coffea arabica) (UniProt Q42656)
Test: Counterscreen for Glucocerebrosidase Inhibitors: qHTS Assay for Coffee Bean alpha-Galactosidase at pH 5.9 (AID 998);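 further: plate controls were uninhibited enzyme for no effect and no-enzyme basal signal for full effect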
Settings: coffee bean alpha-galactosidase enzyme assay; series mostly up to 76.9 µM; activity, negative = inhibition: at the top concentration
How it was run: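 Green coffee bean enzyme (2 nM) with 4-methylumbelliferyl alpha-D-galactopyranoside (80 uM) in 50 mM citric acid, 0.005% Tween-20, pH 5.9, 20 min at room temperature; compounds 0.7 nM–77 uM. Stopped at pH 10, fluorescence Ex365/Em440; Hill-fit AC50.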

Sequence of Alpha-galactosidase (Coffea arabica) (Q42656 whole entry, looked up): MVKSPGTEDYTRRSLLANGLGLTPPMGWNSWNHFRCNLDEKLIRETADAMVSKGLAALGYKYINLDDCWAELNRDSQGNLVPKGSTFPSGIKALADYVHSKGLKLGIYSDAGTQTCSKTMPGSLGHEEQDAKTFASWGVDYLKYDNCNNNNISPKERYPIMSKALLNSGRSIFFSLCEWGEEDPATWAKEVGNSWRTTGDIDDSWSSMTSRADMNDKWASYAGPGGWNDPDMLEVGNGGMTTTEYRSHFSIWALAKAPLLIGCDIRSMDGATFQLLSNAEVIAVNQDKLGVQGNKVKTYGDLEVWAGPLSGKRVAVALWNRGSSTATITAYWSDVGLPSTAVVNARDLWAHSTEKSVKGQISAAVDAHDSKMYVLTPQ

Row | SMILES | activity, negative = inhibition
43 | Cc1cc(C(C)(C)C)c(O)c(C)c1CC1=NCCN1 | 0.333% (inactive)
44 | C#CCN(C)Cc1ccccc1 | -0.36% (inactive)
45 | COc1cc2c(cc1OC)-c1cc(=Nc3c(C)cc(C)cc3C)n(C)c(=O)n1CC2 | -2.51% (inactive)
46 | CSc1ccc(C(=O)c2[nH]c(=O)[nH]c2C)cc1 | -4.63% (inactive)
47 | CCOC(=O)C(C)(C)Oc1ccc(Cl)cc1 | 1.12% (inactive)
48 | Cn1c(=O)c2c(ncn2C)n(C)c1=O | 5.54% (inactive)
49 | CN(C)CCOC(c1ccccc1)c1ccccc1 | -1.34% (inactive)
50 | CN1[C@@H]2CC[C@H]1CC(OC(=O)c1cc(Cl)cc(Cl)c1)C2 (stereo partly drawn) | -1.78% (inactive)
51 | C[C@]12C=CC(=O)C=C1CC[C@H]1[C@@H]3C[C@@H](O)[C@](O)(C(=O)CO)[C@@]3(C)C[C@H](O)[C@@]12F | 0.346% (inactive)
52 | CN(C)CCCN1c2ccccc2Sc2ccc(C(F)(F)F)cc21 | -1.14% (inactive)
53 | Cc1nc2sccn2c(=O)c1CCN1CCC(=C(c2ccc(F)cc2)c2ccc(F)cc2)CC1 | -12.4% (inactive)
54 | O=C1CC2(CCCC2)CC(=O)N1CCCCN1CCN(c2ncccn2)CC1 | 2.36% (inactive)
55 | NCCc1ccc(O)c(O)c1 | -1.51% (inactive)
56 | O=C(O)c1nn(Cc2ccc(Cl)cc2Cl)c2ccccc12 | 0.0233% (inactive)
57 | Clc1ccccc1C(c1ccccc1)(c1ccccc1)n1ccnc1 | -8.43% (inactive)
58 | NS(=O)(=O)c1cc2c(cc1Cl)NCNS2(=O)=O | 0.727% (inactive)
59 | Nc1ccn([C@H]2CC[C@@H](CO)O2)c(=O)n1 | 3.02% (inactive)
60 | CN(C)C(=O)Oc1cccc([N+](C)(C)C)c1 | 1.01% (inactive)
61 | O=C1N(c2ccccc2)c2ccccc2C1(Cc1ccncc1)Cc1ccncc1 | -6.28% (inactive)
62 | C[C@H](N)[C@H](O)c1ccc(O)c(O)c1 | 0.881% (inactive)
63 | CN1CCC(=C2c3ccccc3CC(=O)c3sccc32)CC1 | -1.13% (inactive)
